# From PubChem BioAssay (Tox21)
# Results filed as inconclusive are left out. A number with no mark means an inactive call. The source made the active and inactive calls. The call rests on the fitted dose curve; in most records, active means well fitted activation curve with a large enough effect in the repeat runs; inconclusive means weak or mixed curves; inactive means flat fitted curve, though single readings scatter.
# Assay: A CellTox Green Cytotoxicity Assay to monitor cytotoxicity in HepG2 cells - 40 hour (AID 1224879); further: nearly all actives have a fitted effect of over 40% in size
# Conditions: CellTox Green fluorescence; series mostly up to 76.8 µM; cytotoxicity increase: at the top concentration
# From the text: National Center for Advancing Translational Sciences [NCATS]
# NIH Chemical Genomics Center [NCGC]
# U.S. Environmental Protection Agency [EPA]
# National Institutes of Environmental Health Sciences [NIEHS]
# National Toxicology Program [NTP]
# Cell-based models are critical for drug discovery. Determining the natural cytotoxic effects resulting from test compounds is an essential research activity. A CellTox Green Cytotoxicity Assay to monitor cytotoxicity in real time of continues cell culture during 40 hours of the compound treatment was used to screen Tox21 10K library compounds in HepG2 cells. CellTox Green Cytotoxicity Assay is a nonlytic, homogeneous, biofluorescent method to measure cytotoxicity in cell culture after experimental manipulation. The assay system uses a proprietary asymmetric cyanine dye that is excluded from viable cells but preferentially stains the dead cell's DNA. […] Viable cells produce no appreciable increases in fluorescence. Therefore, the fluorescence signal produced by the binding interaction with dead cell DNA is proportional to cytotoxicity.
# The mixture of HepG2 cell suspension and reagents were dispensed at 600cells/6 ul/well in 1536-well tissue culture treated black solid bottom plates using a Multidrop dispenser. After the assay plates were incubated at a 37 C/5% CO2 incubator for 5 hours, 23 nL of compounds dissolved in DMSO, positive and negative controls was transferred to the assay plate by a pintool work station. The plates were incubated at 37 C for 40 hours. The fluorescence intensity were measured at 0h, 8h, 16h, 24h, 32h and 40h time points using ViewLux plate reader during compound treatment.
# On the % scale 0 is the no-effect control and ±100 the full control effect; potency means the concentration at half of the fitted maximal effect.
SMILES,Potency,cytotoxicity increase
CC(C)(C)c1ccc(N)cc1,61.7 µM (active),–
NCC1CCC(C(=O)Oc2ccc(CCC(=O)O)cc2)CC1 (stereo not given),–,-20.5% [at 35.3 µM]
COC(=O)C(c1ccccc1Cl)N1CCc2sccc2C1 (stereo not given),–,1.53% [at 35.3 µM]
O=C1c2ccccc2C(=O)N1CO,–,-1.29%
O=C1CCCc2c(O)cccc21,9.52 µM (active),–
CCC(C)(C)C,–,-0.686%
NNC(=O)CCCCC(=O)NN,–,-1.59%
N=C(N)N1CCc2ccccc2C1,–,-14.4% [at 6.97 µM]
CCN(CC)CC,–,-4.78%
COC(=O)N/N=C/c1c[n+]([O-])c2ccccc2[n+]1[O-],23.9 µM (active),–
CC(=O)O[C@@H]1CC2C3CCc4cc(OC(=O)c5ccccc5)ccc4C3CCC2(C)[C@H]1OC(C)=O (stereo not given in full),–,-20.9% [at 35.3 µM]
CC(C)OC(=O)C(C(=O)OC(C)C)=C1SC=CS1,–,2.18% [at 35.3 µM]
CC(C)CC(O)Cc1ccccc1 (stereo not given),–,3.25%
C[C@@H]1CC[C@@]2(OC1)O[C@H]1C[C@H]3[C@@H]4CC[C@H]5C[C@@H](O)CC[C@]5(C)[C@H]4CC(=O)[C@]3(C)[C@H]1[C@@H]2C,–,-2.78% [at 6.97 µM]
CC(C)c1cc(C(C)C)cc(C(C)C)c1,–,-14.6%
CC(=O)c1c(C)cc(C(C)(C)C)cc1C,38.9 µM (active),–
COC(=O)c1cc(Cl)c(NC(C)=O)cc1OC,–,-9.87% [at 35.3 µM]
O=C(O)P(=O)(O)O,–,-14.2% [at 35.3 µM]
CC(=O)SCC(CC(=O)c1ccc(C)cc1)C(=O)O (stereo not given),–,0.705% [at 35.3 µM]
CCCC(C)C(O)CC (stereo not given),–,0.289%

SMILES,Potency,cytotoxicity increase
Nc1nc(Cl)cc(Cl)n1,–,8.39%
O=C1CC2(CCCC2)CC(=O)N1CCNCC1COc2ccccc2O1 (stereo not given),–,-1.34% [at 35.3 µM]
N#Cc1cc(NC(=O)C(=O)O)c(Cl)c(NC(=O)C(=O)O)c1,–,-0.24% [at 35.3 µM]
CCN1CCN(C(=O)N[C@@H](C(=O)N[C@@H]2C(=O)N3[C@@H]2SC(C)(C)[C@H]3C(=O)O)c2ccccc2)C(=O)C1=O,–,-20.2% [at 35.3 µM]
O=c1[nH]c(=O)c2cn[nH]c2[nH]1,–,0.703%
CCCCCCC(=O)c1ccccc1,–,-1.04%
CCC(C)c1nccnc1OC (stereo not given),–,-7.08%
CCCCCCC(O)CO (stereo not given),–,0.327%
C/C=C(\C)C=O,–,-12.6%
CC(O)C(CO)C(C)O (stereo not given),–,-12.5%
CCCCN=C(N)N=C(N)N,–,-0.938% [at 35.3 µM]
COc1ccc2cc(CCC(C)=O)ccc2c1,–,-4.93% [at 35.3 µM]
CCNC(=O)C(C)OC(=O)Nc1ccccc1 (stereo not given),–,-4.17%
CN(C)CCc1c[nH]c2ccc(C[C@H]3COC(=O)N3)cc12,–,-3.17% [at 35.3 µM]
O=C(O)Cc1ccccc1Oc1ccc(Cl)cc1Cl,–,-9.49% [at 35.3 µM]
Cc1cc2c(cc1CC(=O)c1sccc1S(=O)(=O)Nc1onc(C)c1Cl)OCO2,–,-8.71% [at 35.3 µM]
N[C@H]1C(O)O[C@H](CO)[C@@H](O)[C@@H]1O (stereo not given in full),–,1.72% [at 35.3 µM]
O=C1Nc2ccccc2C1=O,–,-11.2%
CC(C)(O)CCCC1=CCC(C=O)CC1 (stereo not given),–,-4.06%
Cc1cccc(N)n1,–,-7.93%
